This passage reports Potency results from PubChem BioAssay (NCATS).

Records with an inconclusive call do not appear. A call without a number means that no potency is given here. Active and inactive are the calls of the source. Calls follow the shape of the dose curve; as a rule, active = well fitted curve in the direction sought with a large enough effect; inconclusive = small, poorly fitted or top-dose-only effect, or another doubt; inactive = no such curve, though single readings can be large; an effect the other way counts as inactive or inconclusive.

In test [1] the target is Aldehyde dehydrogenase, mitochondrial (Homo sapiens) (UniProt P05091). The test can be described thus: qHTS for Inhibitors of the Aldehyde Dehydrogenase Family (ALDH2) Primary screen (AID 2061308; also: nearly all actives have a fitted effect of over 55% in size). (Quantitative high-throughput screening tests each substance at several concentrations.)
The target in test [2] is Retinaldehyde dehydrogenase 3 (Homo sapiens) (UniProt P47895). The test can be described thus: qHTS for Inhibitors of the Aldehyde Dehydrogenase Family (ALDH1A3) Primary screen (AID 2061315).

`COc1cccc(C2c3c(ncn(-c4cccc(OC)c4)c3=N)Oc3ccc4ccccc4c32)c1` (stereo not given): the Potency result in test [1] and in test [2] was “inactive” in each case.
Regarding `Cc1cc(C)n2ncc(C(=O)Nc3ccccc3C)c2n1`, the Potency entry in test [1] and in test [2] was “inactive” each time.
As for `O=C(Cn1cc(CNCc2ccccc2)nn1)Nc1cc(C(F)(F)F)ccc1Cl`, the Potency result in test [1] and in test [2] was “inactive” in each case.
As to `CC/C(C)=C/C(=O)OC1C(OC2(C)CCC3C(C4C(C)CCC42)C3(C)C)OC(C)C(O)C1O` (stereo not given), the Potency result in test [1] and in test [2] was “inactive” each time.
Regarding `O=C1CCCC2=C1C(c1ccccc1Br)N=C(Nc1nc3ccccc3o1)N2` (stereo not given), the Potency entry in test [1] and in test [2] was “inactive” in each case.
`Fc1cccc(CNc2ncnc3ccc(-c4cccc(Cl)c4)cc23)c1`: the Potency entry in test [1] and in test [2] was “inactive” in each case.
Take `NC(=O)C1CCN(c2nnc(-c3ccc(Br)cc3)s2)CC1`: the Potency entry in test [1] and in test [2] was “inactive” throughout.
As to `Cc1ccnc(NC(=S)NC2CN(c3cccc(C(F)(F)F)c3)C2)c1`, the Potency entry in test [1] and in test [2] was “inactive” throughout.
In the case of `CN(C)CCOC(C)(c1ccccc1)c1ccc(Cl)cc1` (stereo not given), the Potency entry in test [1] and in test [2] was “inactive” in each case.
Take `CCNc1nc(C#N)nc2c1ncn2-c1cc(F)cc(F)c1`: the Potency entry in test [1] and in test [2] was “inactive” in each case.
With `Cc1ccc(-c2ccc(=O)n(CC(=O)NCCc3ccc(O)cc3)n2)cc1`, the Potency entry in test [1] and in test [2] was “inactive” throughout.
As for `Cc1ccc(NS(=O)(=O)c2cc3c(cc2Cl)CCC(=O)N3)cc1C`, the Potency result in test [1] and in test [2] was “inactive” throughout.
In the case of `Cc1ccc(-n2c(=O)ccc(=O)n2CC(=O)NCCc2ccccc2)cc1`, the Potency result in test [1] and in test [2] was “inactive” in each case.
Consider `CCOC(=O)c1ccc(-c2ccc3ncnc(NCc4csc(C)n4)c3c2)o1`, for which the Potency entry in test [1] and in test [2] was “inactive” each time.
In the case of `Cc1cnc(-c2ccccc2C2COC2)nc1NCC1CCN(c2cccnc2)CC1`, the Potency entry in test [1] and in test [2] was “inactive” each time.
In the case of `Cc1cc2c(s1)c1cnn(Cc3cccc(C(F)(F)F)c3F)c(=O)c1n2C`, the Potency entry in test [1] and in test [2] was “inactive” each time.
On to `CCNC(=O)c1ccc(-c2ccc3ncnc(NCc4nc(C)cs4)c3c2)o1`, for which the Potency result in test [1] and in test [2] was “inactive” each time.
Regarding `NC(=O)C1CCN(c2nc(-c3cccc([N+](=O)[O-])c3)cs2)CC1`, the Potency result in test [1] and in test [2] was “inactive” throughout.
On to `COc1ccc2c(c1)C=C1Cn3c-2c(C2CCCCC2)c2ccc(cc23)C(=O)NS(=O)(=O)N(C)CCOCCN(C)C1=O`, for which the Potency result in test [1] and in test [2] was “inactive” each time.
As for `O=C1Cc2cc(S(=O)(=O)N3CCN(c4ccc(CO)cc4)CC3)ccc2N1`, the Potency entry in test [1] and in test [2] was “inactive” in each case.
In the case of `Cc1ccc(S(=O)(=O)Nc2cnccc2C(=O)NCc2ccccc2)cc1`, the Potency entry in test [1] and in test [2] was “inactive” each time.
On to `O=C1CCCC2=C1C(c1[nH]ncc1Br)N=C(Nc1nc3ccccc3o1)N2` (stereo not given), for which the Potency result in test [1] and in test [2] was “inactive” each time.
For the compound `O=C1C(F)N([S+](=O)([O-])c2ccc3c(c2)OCCO3)CCN1[S+](=O)([O-])c1c(F)cccc1F` (stereo not given), the Potency result in test [1] and in test [2] was “inactive” throughout.
Regarding `O=C(OCC#CCSc1nnc(-c2ccc3ccccc3c2)o1)c1ccc(F)c(F)c1`, the Potency entry in test [1] and in test [2] was “inactive” in each case.
`COc1cc(C2Nc3ccccc3C(=O)N2Cc2ccccc2)ccc1OCc1ccc(NC(C)=O)cc1` (stereo not given): the Potency result in test [1] and in test [2] was “inactive” in each case.
Consider `O=C(c1ccc(F)c(F)c1Nc1ccc(I)cc1F)N1CC(O)(C2CCCCN2)C1` (stereo not given), for which the Potency result in test [1] and in test [2] was “inactive” throughout.
On to `Cc1cc(N[S+](=O)([O-])c2ccc(NC(=O)Cc3ccc(Cl)c([N+](=O)[O-])c3)cc2)no1`, for which the Potency entry in test [1] and in test [2] was “inactive” each time.
On to `Cc1c(P(=S)(c2ccccc2)c2ccccc2)[n+]2ccccc2n1Cc1ccccc1`, for which the Potency entry in test [1] and in test [2] was “inactive” each time.
`COc1ccc(NC(=O)C2=C(C)NC(Nc3nc4ccccc4o3)=NC2c2ccccc2Br)cc1` (stereo not given): the Potency entry in test [1] and in test [2] was “inactive” in each case.
In the case of `Cc1cc(NC(=O)c2ccc(C)c(Nc3nccc(-c4cccnc4)n3)c2)cc(-n2cnc(C)c2)c1`, the Potency result in test [1] and in test [2] was “inactive” each time.
For `CCCn1c(C)nc2c(N3CCC(N4CCN(C)CC4)CC3)nc(C)nc21`, the Potency result in test [1] and in test [2] was “inactive” throughout.
Take `CCc1ccc(NC(=O)c2cnn3c(C)cc(-c4ccccc4)nc23)cc1`: the Potency result in test [1] and in test [2] was “inactive” in each case.
For `Fc1ccc(Nc2nc(-c3ccncc3)nc3ccccc23)cc1F`, the Potency entry in test [1] and in test [2] was “inactive” throughout.
As to `Cc1cc(C)nc(NC(=S)N2CCN(c3cccc(S(C)=O)c3)CC2)c1` (stereo not given), the Potency entry in test [1] and in test [2] was “inactive” throughout.
As for `O=C(OCc1ccccc1)N1CCN(C(=O)[C@H](Cc2ccc(O[S+](=O)([O-])c3cccc4cnccc34)cc2)N[S+](=O)([O-])c2cccc3cnccc23)CC1`, the Potency entry in test [1] and in test [2] was “inactive” in each case.
Regarding `COc1ccc(C2=Nn3c(nnc3-c3ccccc3C(F)(F)F)SC2)cc1OCC1CC1`, the Potency entry in test [1] and in test [2] was “inactive” throughout.
Consider `O=C1CCCC2=C1C(c1[nH]ncc1Cl)NC(=NCCc1ccc(O)cc1)N2` (stereo not given), for which the Potency result in test [1] and in test [2] was “inactive” throughout.
As to `CC(C)(C)OC(=O)N[C@@H](Cc1ccc(O[S+](=O)([O-])c2cccc3cnccc23)cc1)C(=O)N1CCN(c2ccccc2)CC1`, the Potency entry in test [1] and in test [2] was “inactive” each time.
On to `O=c1c2ccccc2nc2sc(NCc3ccc(Oc4ccccc4)cc3)nn12`, for which the Potency result in test [1] and in test [2] was “inactive” each time.
Regarding `Cc1ccc(S(=O)(=O)Nc2cccc3ccc(C)nc23)cc1`, the Potency entry in test [1] and in test [2] was “inactive” throughout.
